BoNT-F LC inh = BoNT/F light chain protease inhibitors, primary screen, biochemical, flow cytometry, MLPCN library; Botulinum neurotoxin type F light chain protease (Clostridium botulinum); Multiplex microsphere protease cleavage assay; inhibition, % at 10 µM; hit rate 0.22% among 360,000; in the data active = inhibition above about 35%, passing the limit was not always enough; inconclusive = no clear call, values can overlap the other calls; note: plate controls were buffer without enzyme for full effect and enzyme alone for no effect
BoNT-A LC inh2 = BoNT/A light chain protease inhibitors, primary screen, biochemical, flow cytometry, MLPCN library; inhibition, % at 10 µM; multiplex microsphere protease substrate cleavage; Botulinum neurotoxin type A light chain protease (Clostridium botulinum A str. ATCC 3502); hit rate 0.17% among 360,000; note: plate controls were buffer without enzyme for full effect and enzyme alone for no effect
MazF activator = activators of E. coli MazEF toxin-antitoxin RNase, primary screen, biochemical, fluorescence, uHTS; Endoribonuclease toxin MazF (Escherichia coli (strain K12)), P0AE70; FAM/BHQ RNA-DNA oligo cleavage fluorescence, 5 h; activation, % at 20 µM; hit rate 0.32% among 350,000; AID 504720, 2011; in the data active = activation above about 50%
Target sequence (P0AE70 whole entry, looked up): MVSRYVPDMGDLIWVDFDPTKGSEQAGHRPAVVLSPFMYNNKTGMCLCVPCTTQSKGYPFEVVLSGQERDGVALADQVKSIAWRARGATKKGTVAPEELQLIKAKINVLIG
Autofluor counter = flagged as autofluorescent in microsphere protease counterscreen. fluorescence intensity (no concentration beside the values). compound autofluorescence counterscreen, microsphere flow cytometry; stronger effect = higher value. hit rate 3.1% among 360,000; in the data active = fluorescence intensity above about 16000; inconclusive = no clear call, values can overlap the other calls
Anthrax LF prot = Bacillus anthracis LF protease inhibitors, primary screen, biochemical, multiplex microsphere, MLPCN library; multiplex microsphere protease cleavage assay; inhibition, % at 10 µM; hit rate 0.12% among 360,000; AID 588501, 2011; note: plate controls were buffer without enzyme for full effect and enzyme alone for no effect
An asterisk follows results filed as active; ? = inconclusive; nt = not tested or not shown. A selection: hits, their analogues and other compounds. The true share with any hit is near 3.7%. Cut-off read from the data, not from the text of the source, unless noted: active = inhibition above about 30%; inconclusive = no clear call, values can overlap the other calls; inactive = below that.

SMILES	BoNT-F LC inh	BoNT-A LC inh2	MazF activator	Autofluor counter	Anthrax LF prot
CSc1nnc(C2CCN(CC(=O)Nc3ccccc3N3CCOCC3)CC2)n1C	-4	0	5	4110	0
O=C1NC(=O)C(c2cn(-c3ccccc3)nc2-c2ccc(F)cc2)N1 (stereo not given)	?	0	5	4935	-4
N#C/C(=C(/O)c1ccc([N+](=O)[O-])o1)c1nc2ccccc2[nH]1	0	-1	141*	4677	0
CCCCNC(=O)COC(=O)c1c2c(nc3ccccc13)/C(=C/c1cccs1)CC2	19	39*	-22	6060	25
O=C(CCNC(=O)c1ccccc1Cl)NCC(c1ccco1)N1CCCC1 (stereo not given)	nt	nt	1	nt	nt
CCOc1cc(C(=S)N2CCCCC2)ccc1OCC(=O)NCc1ccccc1	5	?	0	22179*	-1
Cc1ccc(C)n1-n1c(C)nc2scc(-c3ccccc3)c2c1=O	-2	-2	2	21049*	-3
COc1ccc(Cn2c(C)cc3c(c2=O)C(c2cccs2)C(C#N)=C(N)O3)cc1OC (stereo not given)	20	15	0	16938*	-17
O=C(Oc1ccccc1F)c1ccc2c(=O)n3c(nc2c1)CCC3	13	3	-4	3972	0
COc1ccc(CNC(=O)Cc2c[nH]c3ccccc23)cc1OC	-6	-3	7	4107	7
Cc1cccc(C)c1NC(=O)CSc1nc2ccccc2c(=O)[nH]1	-1	?	6	22821*	0
CCOC(=O)N1CCN(S(=O)(=O)N2CCCC(C(=O)NCCCN3CCCCC3CC)C2)CC1 (stereo not given)	8	2	6	5194	6
O=C(CCCc1ccccc1)NCc1cccnc1	-3	-1	1	24595*	0
COC(=O)C1C(=O)C2=C(CC1C)NC(C)=C(C(=O)OC(C)C)C2c1ccc(C)o1 (stereo not given)	-2	0	-2	23601*	2
CCOC(=O)CN(C(=O)Cn1nnc(-c2ccc(C)cc2)n1)C(CC)C(=O)NC1CCCC1 (stereo not given)	0	0	-3	22718*	-6
Cc1ccc(C)n1-c1ccc(-n2cnnn2)cc1	0	1	0	16233*	0
CCOC(=O)N1CCN(Cc2nc(N)nc(Nc3ccc(C)cc3C)n2)CC1	-5	0	0	4046	-4
CC1CCN(c2ccc(NC(=S)NC(=O)c3ccco3)cc2)CC1	2	0	2	3138	-2
COc1cccc(-c2csc(N3CCN(Cc4ccccc4)CC3)n2)c1	-9	-3	2	24520*	-3
COCCCN1CC(=O)N2Cc3[nH]c4ccccc4c3C[C@H]2C1=O	12	2	1	3038	-1
CCOC(=O)c1sc(=S)n(-c2ccccc2)c1SC	-10	-6	9	21506*	-1
O=C(O)C1Sc2[nH]c(=O)sc2C2c3ccc(O)cc3OC(=O)C12 (stereo not given)	-5	0	30	3478	-8
Cc1cc2n(n1)C(c1ccc3c(c1)OCO3)Nc1c(C)cccc1-2 (stereo not given)	-2	2	7	?	?
C=CCn1c(CCNC(=O)c2cccs2)nnc1SCC(=O)c1ccc(Cl)cc1	1	0	4	23328*	0
Cc1sc(NC(=O)c2ccco2)c(CN2CCN(c3ccc(F)cc3)CC2)c1C	0	3	3	8160	12
SMILES	BoNT-F LC inh	BoNT-A LC inh2	MazF activator	Autofluor counter	Anthrax LF prot
CC(=O)c1ccc(N2CCN(C(=O)C(=O)c3cn(CC(=O)N4CCCCCC4)c4ccccc34)CC2)cc1	7	-2	1	7470	5
CCc1c(C)nc(N)nc1N1N=C1SC	-1	-1	3	5437	3
COC(=O)c1cc([N+](=O)[O-])c(-n2cncn2)c([N+](=O)[O-])c1	25	1	3	2583	-4
O=C(NCc1cccs1)c1ccc2sc(COCCO)nc2c1	-1	0	nt	3848	-1
CCc1ccc(N2C(=O)/C(=C/c3cccs3)N(CC(=O)OC)C2=S)cc1	3	?	1	23041*	-1
Cc1cc(C(=O)N2CCC3(CC2)OCCO3)cs1	-4	?	3	21544*	1
CCOC(=O)c1cc(NC(=O)N(C(C)C)C2CCCCC2)c(C)nc1C	0	1	-13	2869	-6
COCC(=O)Nc1nc2n(n1)C(c1ccc(OC)cc1)CC(c1ccc(OC)cc1)N2 (stereo not given)	7	?	6	21259*	-11
Cc1oc(-c2ccccc2F)nc1CN1CCC(C(=O)NCc2ccco2)CC1	1	?	-8	19776*	2
Cc1c(NC(=O)CN2CCCc3ccccc32)c(=O)n(-c2ccccc2)n1C	-3	?	-10	22099*	-2
CCC(Sc1nc2ccccc2s1)C(=O)Nc1nnc(C)s1 (stereo not given)	-2	-1	-6	22870*	-2
COc1cc2c(cc1OC)CN(C(=O)CCCN1C(=O)c3ccccc3C1=O)CC2	-2	?	1	22299*	-2
CCOC(=O)Nc1cc(C(=O)OC)ccc1C	14	6	2	?	?
CNc1c([N+](=O)[O-])cnn1-c1ccccc1F	-3	-1	5	4313	3
CCCc1nc(-c2cc3ccc(C)cc3[nH]c2=O)no1	-4	-1	5	5831	-8
C=CCn1c(Cc2cccs2)nnc1SCC(=O)c1ccc(F)cc1	-17	-1	5	9208	-6
CN(C)c1nc(-c2cn(CCC#N)c3ccccc23)cs1	?	?	-3	3639	?
COc1ccc(OCC(=O)NCCNC(=O)c2cccnc2)cc1	-8	2	8	3834	5
Cn1cc(Br)c(C(=O)Nc2ncc(Br)s2)n1	-2	0	-10	2695	-1
COc1ccc(C(=O)N2CCCC(C(=O)N3CCCCCC3)C2)cc1 (stereo not given)	-4	-2	-3	20377*	-4
Cc1ccc(OCC(=O)N/N=C\c2ccncc2)c(C)c1	3	0	5	2019	-1
COc1ccc2nc3cc(Cl)ccc3c(C#N)c2c1	-2	18	142*	4310	13
CCCC(=O)Nc1nc2n(n1)C(c1ccccc1)CC(=O)N2 (stereo not given)	0	-2	5	17011*	-1
